Test results as given in PubChem BioAssay AID493001 (Johns Hopkins Ion Channel Center, 2010).
The whole screen tested about 1,900 compounds, of which about 430 (23%) were called active.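 Rule for the calls: active = duplicate-averaged calcium rise in uninduced cells above buffer wells' mean plus 5 SD; inactive = the rest.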 Not all results are given here.

test: compound-evoked calcium rise in non-induced M3R cells, confirmation, artefact control for RGS4 inhibitor project, cell-based, HEK293 M3R, no carbachol, second counter-screen (AID 493001); settings: Fluo-4 calcium, at 10 µM; hits give high values, normalised: buffer wells 0%, carbachol wells 100%

| SMILES | calcium response (agonist-mode artifact) |
| --- | --- |
| Cc1ccc(/C=C2\CCn3c2nc2cc(C(=O)O)ccc2c3=O)c(C)c1 | inactive |
| Cc1ccc(NC(=O)c2c(NC(=O)CCC(=O)O)sc3c2CCCCC3)cc1 | inactive |
| C=CCSc1nc2c(c(=O)[nH]1)C(C(C)C)C(C#N)=C(N)O2 (stereo not given) | inactive |
| CNCC(O)c1ccc(O)c(O)c1 (stereo not given) | inactive |
| O=[N+]([O-])c1c(NCCO)cc(Sc2nc3ccccc3s2)c2nonc12 | 114% (active) |
| COc1cc(Br)cc(/C=N/c2ncn[nH]2)c1O | inactive |
| CC(C)c1nc(SCC(=O)Nc2cccc(C(=O)O)c2)c2c3c(sc2n1)CCCC3 | inactive |
| CCOC(=O)C1CCN(C(c2cc3cc(C)cc(C)c3[nH]c2=O)c2nnnn2C2CCCCC2)CC1 (stereo not given) | inactive |
| O=C1Nc2ccc(Br)cc2/C1=N/N=C/C1=C(N2CCOCC2)C(=C\c2ccccc2)/CC1 | inactive |
| Cc1ccc(-c2c3c(=O)n(C)c(=O)n(C)c3cn2-n2cnnc2)cc1 | inactive |
| COc1ccc(-c2csc(Nc3ccc(O)cc3)n2)cc1 | inactive |
| CCc1nnc(NS(=O)(=O)c2ccc(N=Cc3c(C)[nH]n(-c4ccc(C)cc4)c3=O)cc2)s1 | inactive |
| CCn1c(O)c(N=NC2=NC(=O)CS2)c2cc(C)ccc21 | inactive |
| c1ccc(C[C@H]2CNCCN2CCC23CC4CC(CC(C4)C2)C3)cc1 | inactive |
| O=C(NCc1ccccc1)c1ccc(S(=O)(=O)Nc2cccc(C(F)(F)F)c2)cc1 | 13% (active) |
| COC(=O)C1CCN(C(=O)c2cc(=O)[nH]c3ccccc23)CC1 | inactive |
| COc1ccc(NCc2nnc(SCc3ccccc3)n2-c2ccc(OC)cc2)cc1 | inactive |
| Nc1cccc(-c2cc(-c3ccccc3)nc(-c3cccc(N)c3)n2)c1 | inactive |
| CCc1ccc(C2C(C#N)=C(N)N(N3CCOCC3)C3=C2C(=O)CC(C)(C)C3)s1 (stereo not given) | inactive |
| Brc1ccc(-c2csc(N/N=C/c3cccnc3)n2)cc1 | inactive |
| Cc1ccc(Nc2nc(N)nc(CSc3nnc(C)s3)n2)cc1 | inactive |
| O=C(/C=C/c1ccc(Cl)c([N+](=O)[O-])c1)c1cccnc1 | inactive |

| SMILES | calcium response (agonist-mode artifact) |
| --- | --- |
| CNc1nc(Nc2ccc(C)c(Cl)c2)nc(N)c1[N+](=O)[O-] | inactive |
| Cc1ccc(C)c(Cn2nnc3c(=O)[nH]c(C(=O)Nc4ccc(F)cc4)nc32)c1 | inactive |
| COc1cc2c(cc1O)C(SC)=NC(C)(C)C2 | inactive |
| C=CCOc1ccc(/C=C2/C(=O)ON=C2C)cc1OCC | 10% (active) |
| C#CCOc1ccc(/C=C2/C(=O)NN(c3ccccc3)C2=O)cc1OC | inactive |
| O=C(N/N=C/c1ccccc1O)/C(=C/c1ccccc1)CCO | inactive |
| COc1cc(/C=C2/SC(=S)N(Cc3ccccc3)C2=O)cc(OC)c1O | 37.5% (active) |
| COc1ccc2c(c1OC)C(=O)OC2Nc1nc(-c2ccccc2)cs1 (stereo not given) | inactive |
| S=c1[nH]nc(-c2cccnc2)n1/N=C/C(Cl)=C\c1ccccc1 | inactive |
| CS(=O)(=O)N(CC(O)Cn1c2ccccc2c2ccccc21)c1cccc2ccccc12 (stereo not given) | inactive |
| Oc1ccc(-c2[nH]ncc2-c2nc3ccccc3s2)c(O)c1 | inactive |
| O=S(=O)(Nc1nccs1)c1ccc2c(c1)OCCO2 | inactive |
| Cc1noc(NS(=O)(=O)c2ccc(N/C=C/C(=O)c3ccccc3)cc2)c1C | inactive |
| CCc1ccc2oc(-c3ccc(N)cc3)nc2c1 | inactive |
| Cc1ccc(SC(CC(=O)c2ccc(C(C)(C)C)cc2)C(=O)O)cc1 (stereo not given) | inactive |
| COc1cc(/C=C2/C(=O)ON=C2C)ccc1OCc1ccccc1F | 222% (active) |
| O=C(COC(=O)c1cccc(Br)c1)Nc1cccc2c1C(=O)c1ccccc1C2=O | inactive |
| COc1cc(/C=C2/C(=O)NN(c3cccc(Cl)c3)C2=O)cc(Br)c1O | 43.5% (active) |
| COc1ccc(/C(O)=C2/C(=O)C(=O)N(c3nc(C)c(C)s3)C2c2ccco2)cc1 (stereo not given) | inactive |
| CCOC(=O)[C@@H]1[C@H]2COc3ccc(Br)cc3[C@H]2N2C(=O)N(c3ccc(Cl)cc3)C(=O)[C@@]12C | inactive |
| CC(=O)Nc1ccc(S(=O)(=O)Nc2nc(-c3ccc(C(C)(C)C)cc3)cs2)cc1 | inactive |
| Cc1cc(-c2n[nH]c(=S)n2/N=C/C(Br)=C/c2ccccc2)n[nH]1 | inactive |

| SMILES | calcium response (agonist-mode artifact) |
| --- | --- |
| Cc1nn(C(C)C(=O)N2CCOCC2)c(=O)c2nn(-c3ccccc3)c(C)c12 (stereo not given) | inactive |
| Cc1ccc(Nc2nc(N)nc(CN3CCN(Cc4ccccc4)CC3)n2)cc1Cl | inactive |
| O=C(O)c1ccc2c(=O)n3c(nc2c1)/C(=C/c1ccc(Cl)c([N+](=O)[O-])c1)CC3 | inactive |
| O=C(CCN1CCc2ccccc2C(O)(c2ccccc2)C1)c1ccc2c(c1)OCCO2 (stereo not given) | 11.5% (active) |
| Cc1nc(Nc2ccc(S(=O)(=O)N3CCCC3)cc2)c2nnn(Cc3ccccc3)c2n1 | inactive |
| CCC(c1nnnn1Cc1ccco1)N(Cc1cc2cc(OC)ccc2[nH]c1=O)C1CCCCC1 (stereo not given) | inactive |
| Cn1c(-c2ccco2)nc2cc3ccccc3cc21 | inactive |
| O=[N+]([O-])/C=C/c1ccc2c(ccn2Cc2ccccc2)c1 | 104% (active) |
| O=C(/C=C/Sc1ncn[nH]1)c1ccc(Cl)cc1 | 9% (active) |
| Cc1nn2c(=O)cc(COC(=O)c3ccc(NC(=O)C(C)(C)C)cc3)nc2s1 | inactive |
| C=C(C)C(=O)O[C@H]1C/C(C)=C\C(=O)/C=C(\C)[C@H](O)[C@@H]2OC(=O)C(=C)[C@@H]21 | inactive |
| COc1ccccc1C1C(C#N)=C(N)Oc2c1c(-c1ccccc1)nn2-c1ccccc1 (stereo not given) | 8% (active) |
| CCCCC1S/C(=N/N=C/c2cccs2)NC1=O (stereo not given) | inactive |
| Nc1ccccc1SC(C[N+](=O)[O-])c1ccccc1 (stereo not given) | 26% (active) |
| Cc1ccc(Sc2cc(N3CCOCC3)nc(-c3ccccc3)n2)cc1 | 17% (active) |
| CCCCOC(=O)CNc1nnc(SCC(=O)OCC)[nH]c1=O | inactive |
| Cc1cc(C)nc(S/C=C/C(=O)c2ccccc2)n1 | inactive |
| Cc1c(NC(=O)c2coc(=O)c(Br)c2)c(=O)n(-c2ccccc2)n1C | inactive |
| O=C(O)c1ccc2c(c1)C(=O)N(c1ccc(/C=C/C(=O)c3ccccc3)cc1)C2=O | inactive |
| COc1ccc(/C=C/C(=O)c2ccc(OC)cc2O)cc1 | 11.5% (active) |
| O=C1c2ccccc2NC(c2ccc(-c3cccc(Cl)c3)o2)N1O (stereo not given) | inactive |
